# M1 PAM: positive allosteric modulators of human M1 muscarinic receptor; P11229; CHO-K1 hM1, Fluo-8 calcium fluorescence, ACh EC20; 0% = ACh EC20, 100% = maximal ACh; activation, % at 3 µM; 360,000 compounds, 0.088% hits; in the data active means activation above about 19%, passing the limit was not always enough
# Target sequence (P11229 whole entry, looked up): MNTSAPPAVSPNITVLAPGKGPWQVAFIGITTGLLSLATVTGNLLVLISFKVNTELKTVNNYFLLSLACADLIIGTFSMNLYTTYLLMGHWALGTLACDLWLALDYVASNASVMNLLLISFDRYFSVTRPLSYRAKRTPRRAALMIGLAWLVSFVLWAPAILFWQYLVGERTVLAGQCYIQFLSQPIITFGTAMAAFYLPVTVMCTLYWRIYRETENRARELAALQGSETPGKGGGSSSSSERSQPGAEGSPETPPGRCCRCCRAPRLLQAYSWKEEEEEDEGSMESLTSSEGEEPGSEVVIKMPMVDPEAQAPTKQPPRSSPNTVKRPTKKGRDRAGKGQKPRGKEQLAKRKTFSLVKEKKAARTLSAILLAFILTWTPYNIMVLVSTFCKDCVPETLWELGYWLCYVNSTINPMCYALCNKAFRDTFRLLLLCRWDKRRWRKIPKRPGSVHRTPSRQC
# CHO-K1 Ca ag: M1 agonist counterscreen hit in parental CHO-K1 cells | Fluo-8 calcium fluorescence; scaled to maximal ATP response, vehicle zero | 360,000 compounds, 0.48% hits | activation, % at 3 µM | AID 602248; in the data active means activation above about 15%;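 further: untransfected CHO-K1 host cells lacking M1 receptor as counterscreen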
# CHO-K1 Ca antag: nonselective inhibitor or artifact in parental CHO-K1 cells; 360,000 compounds, 0.6% hits; ATP-induced calcium, Fluo-8 fluorescence; AID 602250; inhibition, % at 3 µM;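 active means inhibition above a per-plate cutoff, the plate's mean sample inhibition plus 3 SD, cut at about 24% in these data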;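 further: 0% = DMSO plus EC80 ATP and 100% = DMSO alone without ATP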
# CHRM1 agonist: human M1 muscarinic receptor agonism; P11229; CHO-K1 hM1, Fluo-8 calcium fluorescence, agonist mode; 0% DMSO, 100% acetylcholine EC100; 360,000 compounds, 0.33% hits; activation, % at 3 µM;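 active means activation above the run's mean compound activation plus 3 SD, cut at about 16% in these data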;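 further: peak over basal fluorescence ratio within a 140 s kinetic read after compound addition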
# CHRM1 antagonist: human CHRM1 antagonism; 360,000 compounds, 1.3% hits; CHO-K1 hM1, Fluo-8 calcium fluorescence, ACh EC80 antagonist; AID 588852; inhibition, % at 3 µM;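 active means percent inhibition above its own plate's cutoff, namely the mean of that plate's compound wells plus 3 SD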;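 further: peak over basal fluorescence ratio during 140 s after agonist addition; 0% = ACh EC80 plus DMSO and 100% = DMSO alone without agonist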
# CHO-K1 Ca PAM: nonselective activator or artifact in parental CHO-K1 calcium assay; ATP EC20, Fluo-8 calcium fluorescence; 0% at ATP EC20, 100% at ATP max; activation, % at 3 µM; 360,000 compounds, 0.02% hits; AID 602247;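 active means activation above the run cutoff, the mean activation of all test compounds plus 3 SD, cut at about 40% in these data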;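 further: peak over basal fluorescence ratio in a 140 s read after ATP addition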
# Active calls of the source: *. Only some compounds are listed: those with a hit (about 2.3% of all), similar ones and a draw of the others.
SMILES,M1 PAM,CHO-K1 Ca ag,CHO-K1 Ca antag,CHRM1 agonist,CHRM1 antagonist,CHO-K1 Ca PAM
O=C(Nc1ccccc1)C(Cc1cccs1)c1nn[nH]n1 (stereo unspecified),6,0,-2,-3,-9,7
CC(C)(C)Cc1c(-c2cccc(Cl)c2)nc2ccc(Br)cn12,-4,0,-3,-5,-13,-3
O=C(Nc1ccccc1Cl)c1ccc2c(=O)n3c(nc2c1)CCC3,2,1,-21,-1,1,16
FC(F)C(F)(F)c1cc(-c2ccc(Cl)cc2)n[nH]1,-7,18*,2,16,12,17
COc1ccccc1NS(=O)(=O)c1ccc(-c2cnc(C3CC3)o2)cc1,0,6,-13,-1,0,14
COc1ccc(S(=O)(=O)NCCc2cn3nc(C)c(C)nc3n2)cc1F,16,0,-9,-2,-23,-2
CCn1cc(C(=O)N[C@@H](CCSC)C(=O)NCCN2CCOCC2)c(=O)c2cc3c(cc21)OCO3,11,0,1,-2,-2,-8
C=CCNC(=O)/C(=C/c1cccc([N+](=O)[O-])c1)NC(=O)c1ccco1,12,15*,0,-4,-12,19
O=[N+]([O-])c1ccccc1/C=C/CN1CCN(Cc2ccc3c(c2)OCO3)CC1,10,0,1,-8,-9,-12
CC(C)C[C@@H](CN)NC(=O)c1nc[nH]c1C(=O)N[C@@H](C)C(=O)CNC[C@H](C)NC(=O)c1nc[nH]c1C(=O)N[C@@H](C)C(=O)O,0,1,-9,-1,-5,16
CCOC(=O)c1cnc2ccccc2c1NCc1ccco1,-26,2,-8,-8,92*,20
CCc1ccc(Nc2n[n+](-c3ccccc3)c(-c3ccc(N(CC)CC)cc3)s2)cc1,-13,14,18,9,39*,6
O=C(NC(=S)Nc1ccc(CN2CCOCC2)cc1)c1ccc(-c2cccc(Cl)c2)o1,-23,2,-9,-6,58*,10
Cc1onc(-c2ccccc2)c1C(=O)Nc1ncc([N+](=O)[O-])s1,-13,16*,12,7,27,4
Cc1[nH]nc2c1C(=O)CC(C)(C)C2,21*,0,1,4,-33,14
Cc1ccc(NC(=O)CN2C(=O)S/C(=C\c3cc(C)n(C)c3C)C2=O)cc1,-24,4,-2,-4,41*,-8
CCOC(=O)Cc1nnc(NC(=O)CCc2ccccc2)s1,0,0,-1,-4,1,3
COc1cccc(CN2CCN(CC#Cc3ccccc3)CC2CCO)c1 (stereo unspecified),13,0,-9,-6,-8,13
COc1ccc(C)cc1Nc1n[n+](-c2ccccc2)c(-c2c(OC)ccc3ccccc23)s1,-18,16*,16,-2,31*,1
COc1ccc(C(C(=O)NC2CCCC2)N(C(=O)c2ccoc2C)c2cc(C)cc(C)c2)cc1 (stereo unspecified),5,-1,3,-9,-5,1
CCCCN(CC)CCCNC(=O)C1CCN(c2ncnc3c2sc2cccc(F)c23)CC1,-18,0,-1,-5,42*,-8
C=CCOn1c(=O)c(-c2cccs2)[n+]([O-])c2ccccc21,-9,0,28*,-4,15,-10
CCOC(=O)N1CCN(C(=O)c2c[nH]c3ccc(S(=O)(=O)N(C)c4ccccc4C)cc3c2=O)CC1,7,1,58*,-2,-7,6
CCOc1ccc(S(=O)(=O)Nc2ccc(C(=O)N3CC(C)OC(C)C3)cc2)cc1 (stereo unspecified),-12,17*,4,33*,14,-20
COc1ccc(C(=O)OCC(=O)Nc2cccc(C(C)=O)c2)c(OC)c1OC,7,16*,4,10,-5,-2
SMILES,M1 PAM,CHO-K1 Ca ag,CHO-K1 Ca antag,CHRM1 agonist,CHRM1 antagonist,CHO-K1 Ca PAM
COc1ccc(/C=C/C(=O)c2cc(F)ccc2OC(=O)c2ccccc2)cc1OC,-1,0,24*,-2,-24,-7
Cc1cccn2cc(CNC(=O)C3CCCCC3)nc12,3,19*,14,-4,0,0
CCOC(=O)Cn1nc(C(F)F)c(Br)c1C,10,1,-9,-4,-6,21
CCOc1ccccc1CNS(=O)(=O)c1ccc(-c2cnc(C3CC3)o2)cc1,-15,13,14,3,36*,-15
O=C(CN1CCN(c2ccc([N+](=O)[O-])cc2)CC1)c1ccccc1,-26,2,3,-8,40*,13
COc1ccc(NC(=O)COc2ccc(N(C)S(=O)(=O)c3ccc(Cl)cc3)cc2)cc1OC,-13,14,27*,0,38*,-20
CCC1CCc2sc(C(=O)NCC(c3ccccc3OC)N3CCCC3)cc2C1 (stereo unspecified),-21,1,-14,-6,43*,8
CCCCN(C(=O)c1cc2c(s1)CCC2)c1c(N)n(CCC)c(=O)[nH]c1=O,8,3,-4,3,-18,8
COc1ccc(-c2n(CC(=O)OC3CC(C)CCC3C(C)C)c3ccccc3[n+]2C)cc1 (stereo unspecified),-24,6,24*,-10,28*,-4
O=C1CSC(=Nc2cccc([N+](=O)[O-])c2)N1,9,1,-14,-2,-13,12
Cc1noc(C)c1CSCC(=O)Nc1nc2ccc(S(C)(=O)=O)cc2s1,6,0,-4,-2,-2,2
OC(CSc1ccc(F)cc1)CN1CCN(c2ccccc2)CC1 (stereo unspecified),-1,0,10,-12,0,-11
COc1ccc(C(=O)NC(C)CCc2ccccc2)cc1[N+](=O)[O-] (stereo unspecified),-2,2,-3,-6,3,3
c1ccc(Sc2ccccc2CN2CCCC2)cc1,-24,1,2,-9,79*,4
CC(C)Cn1c(SCC(=O)N2CCN(S(=O)(=O)c3ccccc3)CC2)nc2ccccc21,-21,3,-1,-6,30*,17
Cc1noc(C)c1CCC(=O)NC1CCCN(Cc2ccc(CC(C)C)cc2)C1 (stereo unspecified),-22,3,-9,-5,54*,-13
Cc1[nH]c2c(ccc3cccnc32)c1C,11,0,11,-2,-7,-13
Cc1nn(C(C)C(=O)NCCN2CCCCCC2)c(=O)c2nn(-c3ccccc3)c(C)c12 (stereo unspecified),-21,0,-2,-5,58*,-7
Cc1ccc(NC2=NC(c3ccc(F)cc3)n3c(nc(C)cc3=O)N2)c(C)c1 (stereo unspecified),-14,0,9,-7,37*,-4
CCOc1ccc(-c2c(C)sc3nc[nH]c(=O)c23)cc1,-6,8,-2,-1,10,15
CCOC(=O)Cc1ccc(Nc2nc(NCCOC)nc3ccsc23)cc1,-30,5,-2,-5,42*,-11
